# tim10-1 inh = tim10-1 yeast growth inhibition; S. cerevisiae tim10-1 ts strain growth, BacTiter-Glo, 24 h; inhibition, % at 20 µM; 330,000 compounds, 2.2% hits;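 active = inhibition of at least 40%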;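 note: mutant grown at 25 °C; 0% = DMSO wells with yeast and 100% = wells holding no yeast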
# V-ATPase pH = alters yeast V-ATPase proton transport; S. cerevisiae, pHLuorin cytosolic pH fluorescence; response, % at 10 µM; 350,000 compounds, 0.37% hits; AID 504577; in the data active = response mostly above about 7.3%, no sharp cut-off; inactive = mostly below about 5.4%; note: actives read high
# tim23-1 inh = growth inhibitors of tim23-1 mutant yeast; S. cerevisiae tim23-1 growth, BacTiter-Glo luminescence, 24 h; inhibition, % at 20 µM; 330,000 compounds, 1.3% hits; AID 463212;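 active = growth inhibition of the mutant yeast at or above 50%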;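 note: temperature-sensitive mutant grown at 25 °C; plate controls were DMSO-treated mutant yeast for no effect and medium wells lacking yeast for full effect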
# TIM10 inh = growth inhibitors of TIM10 yeast strain | S. cerevisiae TIM10 strain growth, BacTiter-Glo luminescence, 24 h | inhibition, % at 10 µM | 330,000 compounds, 1.4% hits;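 active = inhibition of 40% or more at the single tested concentration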;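 note: wild-type TIM10 isogenic control strain grown at permissive 25 °C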
# NLRP3 yeast inh = blocks the NALP3 inflammasome reconstituted in yeast. Yeast reconstituted NLRP3/ASC/caspase-1, beta-gal luminescence, 24 h. inhibition, % at 10 µM. 330,000 compounds, 0.39% hits. AID 2825;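 active = inhibition of 50% or more; inactive = inhibition below 50%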;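 note: plate controls were induced DMSO wells for no effect and uninduced yeast grown without galactose for full effect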
# NALP1 inh = blocks the NALP1 inflammasome reconstituted in yeast. inhibition, % at 10 µM. 280,000 compounds, 0.61% hits. S. cerevisiae NALP1/ASC/caspase-1 growth, X-gal OD620, 72 h; in the data active = inhibition mostly above about 24%, no sharp cut-off; inactive = mostly below about 32%
# tim23-1 confirm = tim23-1 yeast growth inhibition, confirmed | shares compounds with tim23-1 inh | S. cerevisiae tim23-1 growth, BacTiter-Glo luminescence, 24 h | inhibition, % at 20 µM | 4,400 compounds, 83% hits | AID 463218;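 active = inhibition above about 39% in either of two replicate wells at 20 µM, limit read from the data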;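 note: temperature-sensitive tim23-1 mutant grown at 25 °C; 0% = DMSO wells with yeast and 100% = medium wells without yeast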
# Active calls of the source: *; x = no result shown; ! = not confirmed by another sample. In the library only some 4.2% were active in any assay of this set; here they are far more common.
SMILES,tim10-1 inh,V-ATPase pH,tim23-1 inh,TIM10 inh,NLRP3 yeast inh,NALP1 inh,tim23-1 confirm
CCN(CC)c1ccc(C(=O)Nc2cccc(F)c2)cc1,21,-5,65*,19,47,2,73*
CCN(CC)c1ccc(/C=C2/C(=O)ON=C2C)cc1,32,-4,56*,17,11,32,60*
CC1CCCN(c2oc(-c3cccc4ccccc34)nc2C#N)C1 (configuration not stated),9,4,0,13,-13,20,x
NCCOc1ccc(C23CC4CC(CC(C4)C2)C3)cc1,26,-2,66*,-13,29,0,77*
COc1cccc(N2CCN(CC(=O)Nc3nc(C)c(C(=O)N(C)C)s3)CC2)c1,9,4,10,-7,4,-2,x
OC[C@@H]1[C@@H](c2ccccc2)C(c2ccccc2)=NN1c1ccccc1,18,1,46,14,x,x,x
O=C(N/N=C/C=C/c1ccccc1[N+](=O)[O-])c1cc(-c2ccccc2)n[nH]1,7,-2,13,24,12,17,x
CCOC(=O)C(N)CSC1CC(=O)N(c2ccc(OC)cc2)C1=O (configuration not stated),17,-3,12,-4,25,13,x
CC(C)N1C(=O)/C(=C\c2nc3ccccc3c(=O)[nH]2)c2ccccc21,x,-1,x,x,x,27,x
O=C(/C=C/c1ccccc1)c1ccc(NC2=NCCCS2)cc1,x,-1,x,x,x,33,x
CC(C)(C)c1ccc(C(=O)NCCNC(=O)c2ccco2)cc1,3,4,14,-18,7,28,x
O=C(Nc1ccc(Cl)c(Cl)c1)Nc1ccon1,29,0,53*,24,-3,23,48*
C[C@H](CO)N1C[C@H](C)[C@@H](CN(C)S(=O)(=O)c2cccc(F)c2)OCc2cn(nn2)CCCC1=O,x,-2,x,x,x,x,x
CC(CCC(C)C(C)(C)C)[C@@H]1CC[C@H]2C3C[C@H](OS(O)(=S)=S)[C@H]4C[C@H](OS(O)(=S)=S)[C@@H](OS(O)(=S)=S)C[C@]4(C)[C@H]3CC[C@]12C (some centres not stated) (tested in a mixture with another compound),-62,3,56*!,-59,17,x,11
CCNS(=O)(=O)c1ccc(CCC(N)=O)cc1,-6,1,3,-4,21,-2,x
Nc1ccc(N=Nc2ccccc2O)c(N)c1,25,-3,55*,22,42,x,46*
C=CCSc1nc(O)c(CC)c(=O)n1C(C)CC (configuration not stated),22,1,26,16,-10,-1,x
O=c1c(Cl)nc2cc(Cl)ccc2n1CCNc1ncc(C(F)(F)F)cc1Cl,21,0,62*,-18,24,-6,8
COc1ccc(CNC(=S)N/N=C(/C)c2ccccc2)cc1,35,-4,34,33,39,5,x
Cc1ccc(C2C(=O)c3ccccc3C2=O)cc1,15,0,9,-1,14,14,x
Cc1ccc(O)c(CNc2cnc3ccccc3c2)c1,-6,-5,57*,3,35,12,42*
O=C(Nc1ccccc1Cl)C1C2CCC3C(CCC21)C3(Cl)Cl (configuration not stated),17,1,9,2,14,33,x
O=C(Nc1ncn[nH]1)c1ccc(Cl)c(S(=O)(=O)Nc2ccc(Cl)cc2)c1,16,3,-4,0,7,16,x
c1ccc(-c2cc3ccccc3cn2)cc1,-9,-1,51*,8,30,x,75*
C=C1c2cccc(OC)c2O[C@H](C(=O)OCC)[C@@H]1CC(CC)CCCC (some centres not stated),27,0,51*,16,x,x,36
SMILES,tim10-1 inh,V-ATPase pH,tim23-1 inh,TIM10 inh,NLRP3 yeast inh,NALP1 inh,tim23-1 confirm
CCN(CCn1cccn1)C(=O)CC1C(=O)NCCN1Cc1ccc(F)cc1 (configuration not stated),16,2,15,2,12,-4,x
C(=C\c1ccccc1)/C=N/Nc1nc2ccccc2[nH]1,15,0,51*,19,18,37,48*
COC(=O)CCN(Cc1cc(OC)ccc1OC)S(=O)(=O)c1ccccc1Br,28,0,54*,13,x,x,36
COc1ccc(-c2nc3ccccc3c(=O)n2O)cc1,40,-2,58*,31,48,18,52*
COc1ccccc1N1CCN(C(=O)Nc2ccc(F)c(Cl)c2)CC1,36,-1,30,29,17,-3,x
Nc1nc(N)nc(-c2ccc(Oc3ccccc3)cc2)n1,26,0,38,30,23,18,x
O=C1CCCc2cc3c(ccc4ccccc43)cc21,x,-5,x,x,x,x,x
O=c1oc(-c2ccccc2[N+](=O)[O-])nc2ccccc12,32,6,55*,14,0,42,51*
COc1cc(-c2nc(C)c(C(C)=O)n2O)ccc1OCC(=O)Nc1ccc(Cl)cc1,17,-3,26,15,27,-2,x
O=C(NCCCN1CCCC1=O)c1ccc(OC(F)(F)F)cc1,-1,-2,24,1,20,3,x
COc1ccc(C(=O)N2CCc3ccc(NC(=O)c4ccccn4)cc3C2)cc1F,37,-1,52*,2,5,14,40*
Fc1ccccc1-c1nc(NCc2ccccc2)c2ccccc2n1,35,-3,50*,6,11,-3,38
CN(C(=S)NC(=O)c1ccccc1Br)C1CCCCC1,40,-3,50*,28,-11,0,35
CC(C)[C@@H]1N[C@]2(C(=O)Nc3ccccc32)[C@@H]2C(=O)N(c3cccc(C(F)(F)F)c3)C(=O)[C@@H]21,19,2,10,9,-4,18,x
O=C(N/N=C/c1ccc(Br)s1)c1c[nH]c2ccccc12,-14,1,55*,2,1,0,46*
COc1ccccc1N1CCN(C(c2cc3ccc(C)cc3[nH]c2=O)c2nnnn2C2CCCC2)CC1 (configuration not stated),13,1,17,8,-16,10,x
CCOC(=O)c1c(C=O)c(C)n(Cc2ccc(Cl)cc2)c1C,30,0,63*,34,11,-3,58*
CCOc1ccc2oc(C(=O)NNC(=O)c3csc(N4CCOCC4)n3)c(C)c2c1,2,2,5,1,8,-4,x
CCOc1cccc(CNCc2ccc(C(=O)O)cc2)c1,-10,0,89*,-14,8,-11,18
N#C/C(=C\c1c[nH]c2ccccc12)C(=O)NC1CCCC1,12,4,59*,29,20,1,44*
COc1cc(S(=O)(=O)n2nnc3ccccc32)c(OC)cc1Cl,40,3,61*,25,21,-54,56*

# Screening data (PubChem BioAssay)
